Measurements reported in PubChem BioAssay (NCATS).
Inconclusive results are not listed. Entries that show only a call come without a potency. Calls of active or inactive are those of the source. Unless noted, calls come from the whole dose curve; as a rule, active = well fitted curve in the direction sought with a large enough effect; inconclusive = small, poorly fitted or top-dose-only effect, or another doubt; inactive = no such curve, though single readings can be large; an effect the other way counts as inactive or inconclusive.

Key:
[1] = target: Calcium and integrin-binding protein 1 (Homo sapiens) (UniProt Q99828); assay: Primary qHTS for Identification of Calcium Integrin Binding Protein 1 (CIB1) Competitor (AID 1508620); note: potency is the fitted concentration of half-maximal effect
Outline: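 Fluorescence polarization competition: GST-tagged CIB1 (1 uM final) preincubated with compound 15 min at room temperature, then FITC-labelled alphaIIb peptide (100 nM final) added. After 15 min at room temperature, polarization read at Ex 480/Em 540.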

[2] = A High-Content qHTS Against Drug Library for the Identification of Small Molecules that Inhibit DYT1 Early Onset Primary Dystonia-Associated Cell Pathology (AID 1645839; calls by dose curve; note: potency is the fitted concentration of half-maximal effect)
Outline: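 Flp-In T-REx 293 cells with tetracycline-inducible EGFP-delE hTOR1A (WT EGFP-hTOR1A as reference), 800 cells/well; compound added with tetracycline, 48 h at 37 C. Fixed, permeabilized cells imaged; %pathology (punctate TorsinA) primary, cell count counterscreen.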

[3] = target: Cytochrome P450 2D6 (Homo sapiens) (UniProt P10635); assay: Cytochrome P450 family 2 subfamily D member 6 (CYP2D6) small molecule antagonists: luciferase biochemical (cell-free) qHTS assay (AID 1645840; active = well fitted curve in the direction sought with a large enough effect in the repeat runs; an effect the other way counts as inactive or inconclusive; note: nearly all actives have a fitted effect of over 55% in size; note: potency is the fitted concentration of half-maximal effect)
Outline: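 P450-Glo luminescent screen: recombinant CYP2D6 enzyme–proluciferin substrate mix preincubated with compound 10 min at room temperature, then NADPH regeneration added for 1 h at room temperature. Detection reagent added for 20 min; luciferin light read as relative luminescence units.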

[4] = target: Cytochrome P450 2C9 (Homo sapiens) (UniProt P11712); assay: Cytochrome P450 family 2 subfamily C member 9 (CYP2C9) small molecule antagonists: luciferase biochemical (cell-free) qHTS assay (AID 1645842; active = well fitted curve in the direction sought with a large enough effect in the repeat runs; an effect the other way counts as inactive or inconclusive; note: potency is the fitted concentration of half-maximal effect; nearly all actives have a fitted effect of over 55% in size)
Outline: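 Luminescence, after 20 min with luciferin detection reagent, reflected CYP2C9 turnover during a 1 h NADPH-driven reaction at 37C. Enzyme-substrate mix contained 0.4% bovine serum albumin and was preincubated with compound 10 min at room temperature.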

[5] = target: Cytochrome P450 3A4 (Homo sapiens) (UniProt P08684); assay: Cytochrome P450 family 3 subfamily A member 4 (CYP3A4) small molecule antagonists: luciferase qHTS assay (AID 1645841; active = well fitted curve in the direction sought with a large enough effect in the repeat runs; an effect the other way counts as inactive or inconclusive; note: nearly all actives have a fitted effect of over 45% in size; note: potency is the fitted concentration of half-maximal effect)
Outline: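 P450-Glo CYP3A4 enzyme with proluciferin substrate preincubated 10 min with compound at room temperature, then NADPH regeneration 1 h. Luciferin detection reagent added for 20 min; luminescence recorded. Ketoconazole positive control.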

[6] = Primary qHTS for inhibitors of nuclear receptor binding SET domain protein 2 (NSD2) in an isogenic RCH-ACV NSD2 p.E1099K mutant (9B) (AID 1645876); note: nearly all actives have a fitted effect of over 70% in size
[7] = Primary qHTS for small molecule stabilizers of the endoplasmic reticulum resident proteome: Secreted ER Calcium Modulated Protein (SERCaMP) assay (AID 1508630)
Outline: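 GLuc-SERCaMP-expressing SH-SY5Y cells, pretreated 16 h with compound, are challenged with thapsigargin to empty ER calcium stores; after 4 h, coelenterazine is added directly to the medium and luminescence is imaged.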

Calcium and integrin-binding protein 1 (Homo sapiens), sequence (Q99828 whole entry, looked up): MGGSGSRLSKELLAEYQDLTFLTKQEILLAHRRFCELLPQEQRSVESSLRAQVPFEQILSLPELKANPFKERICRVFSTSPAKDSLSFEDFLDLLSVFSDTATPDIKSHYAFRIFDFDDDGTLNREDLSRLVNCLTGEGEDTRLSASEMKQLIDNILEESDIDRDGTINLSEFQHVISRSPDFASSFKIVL
Cytochrome P450 2C9 (Homo sapiens), sequence (P11712 whole entry, looked up): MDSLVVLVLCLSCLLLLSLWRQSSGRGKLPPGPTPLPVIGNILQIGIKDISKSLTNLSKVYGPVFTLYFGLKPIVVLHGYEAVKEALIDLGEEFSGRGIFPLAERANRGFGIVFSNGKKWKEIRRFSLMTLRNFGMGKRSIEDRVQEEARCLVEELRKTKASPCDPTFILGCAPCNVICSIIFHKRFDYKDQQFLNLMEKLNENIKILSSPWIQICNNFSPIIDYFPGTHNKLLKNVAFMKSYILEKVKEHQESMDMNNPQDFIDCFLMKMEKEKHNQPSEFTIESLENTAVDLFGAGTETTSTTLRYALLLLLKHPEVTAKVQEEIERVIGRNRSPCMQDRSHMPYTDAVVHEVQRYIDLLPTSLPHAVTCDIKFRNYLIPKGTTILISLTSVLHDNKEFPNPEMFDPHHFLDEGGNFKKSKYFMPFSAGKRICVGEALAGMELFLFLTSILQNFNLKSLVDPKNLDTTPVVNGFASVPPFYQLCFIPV
Cytochrome P450 2D6 (Homo sapiens), sequence (P10635 whole entry, looked up): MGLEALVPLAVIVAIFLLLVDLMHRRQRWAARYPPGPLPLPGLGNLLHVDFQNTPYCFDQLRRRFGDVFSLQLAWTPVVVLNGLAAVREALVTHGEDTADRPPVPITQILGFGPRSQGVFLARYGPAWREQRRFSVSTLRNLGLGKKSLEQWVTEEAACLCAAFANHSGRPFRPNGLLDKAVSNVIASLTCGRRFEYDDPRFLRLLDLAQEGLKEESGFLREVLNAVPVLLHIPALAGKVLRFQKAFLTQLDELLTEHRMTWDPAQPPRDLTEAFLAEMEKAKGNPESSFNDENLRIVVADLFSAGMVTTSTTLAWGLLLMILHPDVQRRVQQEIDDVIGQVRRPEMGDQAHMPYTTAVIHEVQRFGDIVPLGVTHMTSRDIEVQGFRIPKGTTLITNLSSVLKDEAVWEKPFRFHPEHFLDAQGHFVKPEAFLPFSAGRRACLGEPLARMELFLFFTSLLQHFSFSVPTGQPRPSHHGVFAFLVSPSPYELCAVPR
Cytochrome P450 3A4 (Homo sapiens), sequence (P08684 whole entry, looked up): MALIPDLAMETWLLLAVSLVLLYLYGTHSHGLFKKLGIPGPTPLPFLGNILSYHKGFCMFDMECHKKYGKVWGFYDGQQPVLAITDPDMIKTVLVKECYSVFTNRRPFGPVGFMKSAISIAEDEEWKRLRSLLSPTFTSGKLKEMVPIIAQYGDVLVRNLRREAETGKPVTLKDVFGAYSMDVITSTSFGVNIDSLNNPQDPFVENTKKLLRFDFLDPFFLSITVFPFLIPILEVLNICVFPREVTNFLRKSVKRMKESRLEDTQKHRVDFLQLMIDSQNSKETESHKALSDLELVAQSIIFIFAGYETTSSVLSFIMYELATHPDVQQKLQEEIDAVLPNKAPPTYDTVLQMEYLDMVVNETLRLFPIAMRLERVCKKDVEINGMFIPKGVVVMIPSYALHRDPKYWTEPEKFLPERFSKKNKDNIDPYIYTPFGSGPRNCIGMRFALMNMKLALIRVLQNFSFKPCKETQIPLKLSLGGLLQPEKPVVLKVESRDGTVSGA

## COC(=O)C1=CO[C@@H](O)C2C(CO)=CCC12 (stereo partly specified)
[1]
  Potency: inactive

## Nc1ccccc1N
[1]
  Potency: 100 µM (active)
[2]
  Potency: 35.5 µM (active)
[3]
  Potency: 14.6 µM (active)
[4]
  Potency: 35.6 µM (active)

## CSc1ccc(C(=O)N[C@@H]2CCCC[C@@H]2NC(=O)CNC(=O)c2cc(C(F)(F)F)ccc2NC(=O)NC(C)C)cc1
[1]
  Potency: inactive
[3]
  Potency: 9.52 µM (active)
[4]
  Potency: 3.01 µM (active)

## CC1CCCCN1S(=O)(=O)c1ccc(N2CCCC2=O)cc1 (stereo unspecified)
[1]
  Potency: inactive
[3]
  Potency: inactive
[5]
  Potency: inactive
[4]
  Potency: 15.1 µM (active)
[6]
  Potency: inactive

## CC1(C)CCCC2(C)C(CO)C(CO)=CCC12 (stereo unspecified)
[1]
  Potency: inactive

## CS(=O)(=O)NCC1CCC(Nc2nc3c(s2)CCSc2ccccc2-3)CC1 (stereo unspecified)
[1]
  Potency: inactive
[3]
  Potency: 10.7 µM (active)

## COc1ccc(C2COc3cc(O)ccc3C2)c(O)c1 (stereo unspecified)
[1]
  Potency: inactive

## CC#CC(=O)N1CCC[C@H]1c1nc(-c2ccc(C(=O)Nc3ccccn3)cc2)c2c(N)nccn12
[1]
  Potency: inactive

## CC(C)=CCCC1(C)C=Cc2c(c(C)cc3c2[nH]c2ccccc23)O1 (stereo unspecified)
[1]
  Potency: inactive
[7]
  outcome: inactive

## CCC(CC)C(=O)Nc1sc2c(c1C#N)CCC(C(C)(C)CC)C2 (stereo unspecified)
[1]
  Potency: inactive
[3]
  Potency: inactive
[5]
  Potency: 9.52 µM (active)
[4]
  Potency: 5.35 µM (active)
[6]
  Potency: inactive

## CCCC(=O)C1CCN(c2ncnc3c2CN(C(=O)c2ccc(-c4ccccc4)cc2)CC3)CC1
[1]
  Potency: inactive
[3]
  Potency: 21.3 µM (active)
[4]
  Potency: 3.01 µM (active)

## Nc1nc2c(c(N3CCNCC3)n1)CCC1=C2[C@@H]2CCCC[C@@H]2O1
[1]
  Potency: inactive
[3]
  Potency: 19 µM (active)

## C/C1=C\CCC2=C[C@@H](OC2=O)c2c(C)coc2C1
[1]
  Potency: inactive
